Among all 320,000 compounds or so, about 3,100 (0.97%) were called active.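 How the source made its calls: active means mean replicate inhibition of at least 70% and a set share of replicates each scoring 70 or more; inconclusive means meets just one of the two criteria; inactive means fails both criteria.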 Many of the other results were omitted from the sample, so actives are more common in it than they were.

The values that follow come from PubChem BioAssay AID488896 (Broad Institute, 2010).

In the assay the target is Scavenger receptor class B member 1 (Mus musculus) (UniProt Q61009). The assay is described as follows: mouse SR-BI DiI-HDL uptake blockers – ldlA[mSR-BI] cells, fluorescence, single point, primary screen (AID 488896).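 Further: 0% = median of neutral control wells and 100% = median of positive control wells.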 The conditions noted are these: ldlA[mSR-BI] CHO cells, 3 h, at 12.5 µM, hits give high values.
Chain of Scavenger receptor class B member 1 (Mus musculus) (Q61009 whole entry, looked up): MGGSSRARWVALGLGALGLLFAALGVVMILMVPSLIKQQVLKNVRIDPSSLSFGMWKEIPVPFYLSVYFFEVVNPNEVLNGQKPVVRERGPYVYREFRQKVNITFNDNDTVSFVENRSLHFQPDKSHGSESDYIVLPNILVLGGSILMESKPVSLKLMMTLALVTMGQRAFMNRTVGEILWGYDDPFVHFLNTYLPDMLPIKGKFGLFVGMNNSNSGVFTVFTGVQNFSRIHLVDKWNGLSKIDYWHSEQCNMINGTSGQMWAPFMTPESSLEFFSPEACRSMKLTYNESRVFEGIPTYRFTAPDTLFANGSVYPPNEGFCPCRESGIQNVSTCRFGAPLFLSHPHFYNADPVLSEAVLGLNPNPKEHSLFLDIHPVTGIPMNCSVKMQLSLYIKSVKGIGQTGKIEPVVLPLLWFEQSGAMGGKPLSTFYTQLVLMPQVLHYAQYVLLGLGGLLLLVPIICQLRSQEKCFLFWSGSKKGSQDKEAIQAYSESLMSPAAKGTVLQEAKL
Broadly, the inhibition is the drop in the measured response relative to a control, in per cent. With `Cc1nc(N)nc(Cl)c1CCC1OCCO1`, the inhibition is -19.5% (inactive).

`CCCOC(=O)c1[nH]c2c(c1C)C(=O)CC(c1cc(OC)c(OC)c(OC)c1)C2` (centres undefined): the inhibition was 81.3% (active).

`COc1cc(/C=N/NC(=O)Cc2ccccc2)cc(OC)c1OC`: the inhibition is 3.39% (inactive).

As for `COc1ccc2c(c1)C(c1cccs1)=NNC(c1cccnc1)=N2`, the inhibition is -13.8% (inactive).

Take `O=S1(=O)CCOC[C@H](Cc2ccccc2)N1Cc1ccccc1Br`: the inhibition was -16.4% (inactive).

On to `O=C(Nc1ccc2ccccc2c1[N+](=O)[O-])c1ccccc1`, for which the inhibition is 14.4% (inactive).

As to `COc1cc(NC(=O)COc2ccccc2Cl)ccc1NC(=O)C(C)C`, the inhibition was 49.8% (inactive).

`CC1=C(C)CC(C(=O)NNC(=O)c2ccccc2O)C(C(=O)O)C1` (centres undefined): the inhibition is 13.9% (inactive).

Regarding `COc1ccc(OC)c(NC(=O)CC(Cc2ccccc2OC)C(=O)O)c1` (centres undefined), the inhibition was -10.9% (inactive).

As for `NS(=O)(=O)c1ccc(CCNC(=O)c2ccc(Cl)c(S(=O)(=O)N3CCCCCC3)c2)cc1`, the inhibition was 32.8% (inactive).

For the compound `Cc1cc(C)cc(OCC(=O)Nc2ccc(N3CCOCC3)cc2N2CCOCC2)c1`, the inhibition is 45% (inactive).

Consider `CCC(=O)Nc1ccc(C(=O)N2CCN(C(=O)c3ccco3)CC2)cc1`, for which the inhibition was -9.2% (inactive).

`O=C1NCC(Nc2ccccc2)C(=O)N1` (centres undefined): the inhibition was -24.4% (inactive).

Turning to `COCC(=O)N(C)[C@H]1C[C@H]2c3cc(Oc4ccccc4C)ccc3CCN2C(=O)[C@H]1[C@H](C)O`, the inhibition was 5.04% (inactive).

`CC(=O)OCC1(O)CC23CCC4c5ccoc5CCC4(C)C2CCC1C3` (centres undefined): the inhibition is 30.4% (inactive).

Turning to `c1ccc(C(=NNc2nc3ccccc3s2)c2ccccn2)cc1`, the inhibition is 40.5% (inactive).

Turning to `CCOc1cc(C(=O)N(Cc2ccccc2)c2ccc(C)cc2)ccc1OCC(=O)N1CCOCC1`, the inhibition is 5.71% (inactive).

Regarding `COc1ccccc1C(=O)NC(=S)Nc1ccccc1N1CCCCC1`, the inhibition is 49.6% (inactive).

As for `NNc1cccc(C=Cc2ccccc2)cc1=O`, the inhibition is 16.6% (inactive).

As to `CC1=CC(C)(C)N(C(=O)CSc2nnc(-c3ccccc3)o2)c2ccc(C)cc21`, the inhibition is 73.5% (active).

`CCOC(=O)/C(=N\Nc1ccccc1[N+](=O)[O-])c1csc(Nc2ccccc2)n1`: the inhibition is 106% (active).

In the case of `CCOc1cc(N2CCOCC2)c(OCC)cc1NC(=O)COc1cccc(Cl)c1`, the inhibition was 74.8% (active).

In the case of `O=C(NCCc1ccc(F)cc1)c1n[nH]c2ccccc12`, the inhibition was 22.1% (inactive).

Turning to `O=C(CN1CCC(NC(=O)Nc2ccccc2)CC1)Nc1cccc([N+](=O)[O-])c1`, the inhibition is 30.9% (inactive).

In the case of `Cc1cccc(NC(=O)c2cc([N+](=O)[O-])ccc2N2CCN(C)CC2)c1`, the inhibition is 13.3% (inactive).

Take `COc1cccc(C=CC(=O)C=CC=Cc2ccccc2)c1`: the inhibition was -11.1% (inactive).

For the compound `CC(=O)N1CCN(C(=O)Nc2cccc(C(F)(F)F)c2)CC1`, the inhibition is -9.59% (inactive).

As for `NNC(=O)c1ccc(Cl)cc1Cl`, the inhibition is -14.8% (inactive).

Turning to `CC(=O)Nc1cccc(-c2csc(Nc3cccc(C)n3)n2)c1`, the inhibition was 76.4% (active).
